# From PubChem
# Giardia killer: Small Molecules that selectively kill Giardia lamblia: qHTS; Giardia lamblia trophozoite viability; activity change, % at 7.66 µM, hits read low; actives 0.15% (n = 340,000); in the data active = activity change below about -80%; inconclusive = between about -30% and that limit;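 also: parasites exposed to compound for two days anaerobically before the ATP read; % is scaled to controls: 0 for no effect and ±100 for the full control effect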
#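 Media and compound were dispensed first, then trophozoites at 100 cells/well; plates sat 48 hrs at 37 deg C without oxygen before ATP luminescence reagent was added and read after 15-30 min at room temperature.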
# HT1080-NT tox: qHTS for induction of synthetic lethality in tumor cells producing 2HG: qHTS for the HT-1080-NT fibrosarcoma cell line. HT-1080-NT fibrosarcoma viability, CellTiter-Glo ATP luminescence, 48 h. Potency, µM (titrated, usually from 46.1 µM), for the others: top-dose activity, negative = less viability, hits mostly cytotoxic. actives 1.6% (n = 360,000). AID 686970, 2013;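 also: NT is the 2HG producing partner of a matched IDH1 knockdown line; potency is read from the fitted curve at half-maximal effect; 0% = DMSO-treated cells and -100% = media-only wells without cells; nearly all actives have a fitted effect of over 55% in size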
#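 Read-out is CellTiter-Glo luminescence after 10 minutes at room temperature, following 48 hours' compound treatment of HT-1080-NT cells (750 cells/well, RPMI, 5% FBS, 37 degrees C).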
# TGFb inhibitor: qHTS for Inhibitors of TGF-b. HepG2 CAGA-GFP TGF-b/SMAD3 reporter, GFP fluorescence, 18 h; TGF-beta stimulated, 500 pg/mL final. Potency, µM (highest dose often 46.1 µM), inactives show at the top dose activity, negative = inhibition, most hits filed as inhibitors. actives 1.2% (n = 410,000). AID 588855, 2011; also: potency is read from the fitted curve at half-maximal effect; % is scaled to controls: 0 for no effect and ±100 for the full control effect; nearly all actives have a fitted effect of over 65% in size
#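 TGF-beta reporter screen: HEPG2 CAGA-GFP, 1% FBS, 500 pg/mL TGF-beta final, 18 h; per-cell GFP summed per well; curves fitted and categorized by class.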
# IL-1B inflam inh: qHTS for Inhibitors of Inflammasome Signaling: IL-1-beta AlphaLISA Primary Screen | THP-1 LPS/ATP IL-1B secretion, AlphaLISA, 16 h; stronger effect = lower value | activity change, % at 57.5 µM | actives 4.7% (n = 360,000); in the data active = activity change below about -50%; inconclusive = mostly about -30% to -49%; also: % is scaled to controls: 0 for no effect and ±100 for the full control effect
#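 THP-1 cells pretreated 1 hr with compounds (up to 57.5 uM final), then stimulated with LPS (250 ng/mL final) plus ATP (1.25 mM final); secreted IL-1B measured by AlphaLISA after 16 hr, decreased signal indicating inhibition.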
# HepG2 tox: qHTS for Inhibitors of TGF-b: Cytotox Counterscreen; actives 0.76% (n = 410,000); HepG2 CAGA-GFP viability, ATP luminescence, 18 h; Potency, µM (highest dose often 46.1 µM), for inactives: at the highest dose activity change, negative = cytotoxicity, actives largely listed as cytotoxic; AID 588856, 2011; also: potency is read from the fitted curve at half-maximal effect
#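 CellTiter-Glo luminescence gave cytotoxicity after 18 hours at 37 degrees C. The cells were HepG2 CAGA-GFP in 1% FBS DMEM, stimulated with 500 pg/mL TGF-beta after compound addition. %Activity was normalised to no-cell wells (complete cell-killing) and DMSO (no toxicity), and curves were fitted and classified.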
# HT1080 IDH1KD tx: qHTS for induction of synthetic lethality in tumor cells producing 2HG: qHTS for the HT-1080-IDH1KD cell line | HT-1080 IDH1 knockdown viability, ATP luminescence, 48 h | Potency, µM (doses to about 46.1 µM), for the others: top-dose activity, negative = toxicity, usual class: cytotoxic | actives 2% (n = 360,000) | AID 686971, 2013;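 also: potency is read from the fitted curve at half-maximal effect; 0% = DMSO wells and -100% = cell-free medium wells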
#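 % activity derives from luminescence (CellTiter-Glo), normalised to DMSO and no-cell wells. HT-1080-IDH1KD cells, 750/well, had 48 h compound exposure at 37 °C.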
# The depositor's hits bear a star; u = inconclusive; x = no result given. In the library only some 6.5% were active in any assay of this set; here they are far more common. Unless noted, calls follow the shape of the dose curve; as a rule, active = well fitted curve in the direction sought with a large enough effect; inconclusive = small, poorly fitted or top-dose-only effect, or another doubt; inactive = no such curve, though single readings can be large; an effect the other way counts as inactive or inconclusive.
SMILES,Giardia killer,HT1080-NT tox,TGFb inhibitor,IL-1B inflam inh,HepG2 tox,HT1080 IDH1KD tx
CCOC(=O)c1c(CN2CCN(C)CC2)n(C)c2cc(Br)c(OC)cc12,12,u,14%,-19,11µM*,u
CS(=O)(=O)N1CCc2ccccc2C1,-11,24%,-8%,16,-2%,21%
CCCCN(CC)CCNC(=O)c1cc2c(=O)[nH]c3ccc(C)cc3c2s1,10,16µM*,u,-100*,-71%,18µM*
COc1ccc(Cc2nc(C(=O)Nc3ccccc3)cs2)cc1,1,u,2%,-54*,-14%,-16%
Cc1ccc(Nc2nnc(SCC(=O)NC3CCCc4ccccc43)s2)cc1 (stereo unspecified),-2,-12%,0%,-8,1%,1%
CCOc1cc(/C=N/Nc2nc(N3CCCC3)nc(N3CCCC3)n2)ccc1O,13,-1%,u,-4,0%,-4%
Cc1nc2ccc(NC(=S)N3CCN(c4ccccn4)CC3)cc2nc1C,14,0%,u,-8,6%,-3%
CCOC(=O)c1cc(CC)sc1NC(=O)CN1CCN(C(=O)C2CCCO2)CC1 (stereo unspecified),-9,3%,12%,-2,-29%,-7%
CC(C(=O)Nc1ccccc1)n1nnc2sc3c(c2c1=O)CCCC3 (stereo unspecified),x,x,14µM*,x,-26%,x
Cc1ccc(-c2cc(C(=O)N/N=C/c3ccc([N+](=O)[O-])o3)c3ccccc3n2)o1,-92*,u,14µM*,u,11µM*,u
CC(C)C(=O)NC(c1ccc([N+](=O)[O-])cc1)c1c(O)ccc2ccccc12 (stereo unspecified),9,u,u,-88*,-42%,u
CCc1ccccc1NC(=O)c1cnn(-c2ccccc2)c1C,9,-13%,1%,-93*,-6%,-10%
COc1ccccc1-[n+]1c(C)cc(/C=C2\Sc3ccccc3N2C)cc1C,-18,2.6µM*,115%,-63*,-103%,0.58µM*
Cc1noc(C)c1C(=O)Nc1nnc(-c2ccccc2)s1,-5,16%,26%,-2,-14%,10%
CCn1nc(C)c2c(-c3ccccc3)cc(=O)n(C(C)C(=O)NCc3ccccc3OC)c21 (stereo unspecified),x,x,20µM*,x,-32%,x
COc1ccccc1/C=C/C(C)=O,13,5%,9%,-14,1%,11%
COC(=O)[C@@]1(Cc2ccc(F)cc2)[C@H]2c3cc(C(=O)N(C)C)n(Cc4ccc(C)c(F)c4F)c3C[C@H]2CN1C(=O)c1ccccc1,x,u,x,-75*,x,u
CN1CCN(CC(=O)Nc2c(C#N)cnn2-c2ccccc2)CC1,8,8%,1%,17,-19%,8%
Cc1cccc(-n2c(Cc3cc(=O)[nH]c(=O)[nH]3)nnc2SCC(=O)NCc2ccco2)c1,-4,16%,-2%,-4,-5%,15%
O=C(c1cn(Cc2ccccc2)nc1-c1ccccc1)N1CCN(c2ccccn2)CC1,6,u,-12%,7,-23%,16µM*
Cc1cc(C)cc(NS(=O)(=O)c2ccc(-c3cc(C)no3)cc2)c1,x,x,13µM*,x,-54%,x
O=S(=O)(NCC(c1cccs1)S(=O)(=O)c1ccccc1)c1ccccc1 (stereo unspecified),x,x,7.1µM*,x,10µM*,x
CC(C)CCOC(=O)C1C(c2ccccc2)C(C(=O)O)C1c1ccccc1 (stereo unspecified),0,7.3µM*,-4%,8,-1%,3.7µM*
O=C(NCc1ccccc1)c1cccc(NC(=O)C2CCC2)c1,5,5%,-8%,7,0%,1%
Cc1ccc(C)c(OCC(=O)Nc2cccc(S(=O)(=O)NC3=NCCCCC3)c2)c1,39,1%,-43%,-28,-50%,-12%
SMILES,Giardia killer,HT1080-NT tox,TGFb inhibitor,IL-1B inflam inh,HepG2 tox,HT1080 IDH1KD tx
NS(=O)(=O)c1ccc(CCNCc2cc(Br)ccc2OCc2ccccc2F)cc1,6,u,u,x,-85%,23µM*
CN(C)c1ccc(C=c2c3ccccc3n3c2c2ccccc2[n+]3C)cc1,7,23µM*,2.5µM*,-66*,-43%,8.2µM*
COc1ccc(-c2cc(C(F)F)n3ncc(C(=O)n4ccnc4C)c3n2)cc1,-20,-25%,-25%,-21,-3%,u
CCOC(=O)c1ccc([N+](=O)[O-])cc1NC(C)=O,-14,0%,-8%,11,-34%,-2%
CN(C)S(=O)(=O)c1ccc(C(=O)NNc2nc(-c3ccccc3)c3cc(Br)ccc3n2)cc1,-1,1%,6%,-60*,-26%,-10%
CCOC(=O)c1cn[nH]c1NC(=S)Nc1ccc(Cl)cc1,-12,-15%,-27%,-6,-20%,-24%
O=C(Nc1cc(S(=O)(=O)N2CCCC2)ccc1Cl)c1cc(F)c(F)c(F)c1F,-8,0%,0%,-99*,8%,-1%
CCOC(=O)CCCCCC(=O)Nc1ccc2c(c1)C(=O)N([C@@H](C)CO)C[C@@H](C)[C@H](CN(C)S(=O)(=O)c1cccs1)OCCCC[C@H](C)O2,x,6%,-5%,-17,-3%,4%
CC(C)(C)c1ccc(NC(=O)N2CCCN(c3ccc([N+](=O)[O-])cn3)CC2)cc1,6,-29%,-6%,x,9%,u
O=C(NCCCO)c1ccc(CSc2nc3ccccc3[nH]2)cc1,-3,-17%,-1%,46,-6%,-1%
CCOC(=O)N/N=C(\c1ccccc1)C(O)c1ccccc1 (stereo unspecified),-3,16%,u,-2,-6%,25%
Cc1ccc(C)c(NC(=S)NNc2ccc(F)cc2F)c1,-13,26µM*,-1%,-100*,10%,26µM*
Cc1cccc(C)c1N1CC(c2nc3ccccc3n2CC(=O)OC(C)C)CC1=O (stereo unspecified),x,x,u,x,-3%,x
